Source: PubChem (National Center for Advancing Translational Sciences (NCATS))
Rows were chosen to be rich in hits. Some 8% of all compounds tested hit in one or more screens of this group.
SW480 rerep: induces DNA re-replication in SW480 colon adenocarcinoma cells; SW480 DNA re-replication, Hoechst DNA content imaging, 48 h; Potency, µM (titrated, usually from 46.1 µM), hits mostly activators; 340,000 tested, 1.8% active; AID 624297; also: nearly all actives have a fitted effect of over 55% in size
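Per well, 250 cells were exposed to pinned compound for 48 hr. Nuclear DNA was visualised with Hoechst (40 min, 37 C) and total object intensity recorded by fluorescence scanning.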
KB-V1 MDR tox: kills drug-selected multidrug resistant KB-V1 cells; KB-V1 MDR cells viability, CellTiter-Glo, 72 h; Potency, µM (doses to about 46.1 µM), hits mostly cytotoxic; 400,000 tested, 3.4% active; also: nearly all actives have a fitted effect of over 60% in size
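Readout: CellTiter-Glo luminescence, 10 min after addition. Cells: KB-V1 MDR subline, 72 h at 37 degrees C with compound. Analysis: corrected, normalized data fitted to concentration-effect curves.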
HT1080 IDH1KD tx: kills HT-1080 cells with IDH1 knockdown. HT-1080 IDH1 knockdown viability, ATP luminescence, 48 h. Potency, µM (series often up to 46.1 µM), hits mostly cytotoxic. 360,000 tested, 2% active. AID 686971
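% activity derives from luminescence (CellTiter-Glo), normalised to DMSO and no-cell wells. HT-1080-IDH1KD cells, 750/well, had 48 h compound exposure at 37 °C.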
KB-3-1 tox: kills parental KB-3-1 adenocarcinoma cells | Potency, µM (titrated, usually from 46.1 µM), actives largely listed as cytotoxic | 400,000 tested, 1.4% active | KB-3-1 viability, CellTiter-Glo ATP luminescence, 72 h | AID 1347075; also: nearly all actives have a fitted effect of over 60% in size
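Luminescent ATP read-out (CellTiter-Glo) measures survival of drug-naive KB-3-1 cells after 72 h compound exposure at 37 °C. Titration series was screened from lowest to highest concentration, with DMSO vehicle plates as background controls.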
MCF10A rerep: inducers of DNA re-replication in MCF 10A breast cells; MCF 10A DNA re-replication, Hoechst nuclear intensity, 48 h; Potency, µM (doses to about 46.1 µM), hits mostly activators; 350,000 tested, 2.9% active; AID 624296; also: nearly all actives have a fitted effect of over 50% in size
HT1080-NT tox: kills 2HG-producing HT-1080-NT fibrosarcoma cells. HT-1080-NT fibrosarcoma viability, CellTiter-Glo ATP luminescence, 48 h. Potency, µM (doses to about 46.1 µM), most hits filed as cytotoxic. 360,000 tested, 1.6% active. AID 686970;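 also: NT is the 2HG producing partner of a matched IDH1 knockdown line; nearly all actives have a fitted effect of over 55% in size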
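Luminescent CellTiter-Glo readout after 48 hours of compound exposure at 37 degrees C defined viability of HT-1080-NT cells. Activity was normalized to DMSO wells and cell-free media wells; concentration-response curves were fitted and assigned curve classes.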
Each line names hits and unclear results; the compound was inactive in the other large screens. Calls follow the shape of the dose curve; as a rule, active = well fitted curve in the direction sought with a large enough effect; inconclusive = small, poorly fitted or top-dose-only effect, or another doubt; inactive = no such curve, though single readings can be large; an effect the other way counts as inactive or inconclusive.

CC(C)CCC1(CCNC(C)c2cccs2)CCOC(C)(C)C1 (stereo not given)	HT1080 IDH1KD tx inconclusive, MCF10A rerep inconclusive
NS(=O)(=O)c1ccc(CCNC(=O)C(=O)NCC2OCCN2S(=O)(=O)c2ccc(F)cc2)cc1 (stereo not given)	HT1080 IDH1KD tx inconclusive, HT1080-NT tox inconclusive
CCCOc1cccc(OCCSc2nc(C)cc(=O)[nH]2)c1	KB-V1 MDR tox inconclusive
Cc1ccnc(NS(=O)(=O)c2ccc(NC(=O)CSc3nc(-c4ccccc4)cc(=O)[nH]3)cc2)n1	none
COC(=O)c1sc(N2C(=O)c3oc4ccc(C)cc4c(=O)c3C2c2ccc(OC)cc2)nc1C (stereo not given)	none (no result: SW480 rerep, HT1080 IDH1KD tx, MCF10A rerep, HT1080-NT tox)
COCCn1c(=S)[nH]c2cc(C(=O)NC3CCCCC3C)ccc2c1=O (stereo not given)	KB-V1 MDR tox inconclusive (no result: SW480 rerep, MCF10A rerep)
COc1ccccc1Nc1nn2c(=O)c3ccc(C(=O)NC4CCC(C)CC4)cc3nc2s1 (stereo not given)	KB-V1 MDR tox inconclusive (no result: SW480 rerep, HT1080 IDH1KD tx, MCF10A rerep, HT1080-NT tox)
Nc1nccc(NCCSCc2ccccc2)n1	MCF10A rerep inconclusive
Cc1ccc(NC(=O)C(NC2CCCc3ccccc32)c2ccccc2)cc1Cl (stereo not given)	SW480 rerep inconclusive, KB-3-1 tox inconclusive, MCF10A rerep 1.3µM
CCc1ccc(CN2C(=O)CCC2(C)C(=O)NC2CCCC2)cc1 (stereo not given)	KB-V1 MDR tox 21µM
Cc1ccc2nc3c(cc(C(=O)NCCc4ccccc4)c(=N)n3CCN3CCOCC3)c(=O)n2c1	SW480 rerep 5.2µM, KB-V1 MDR tox inconclusive, HT1080 IDH1KD tx inconclusive, MCF10A rerep 18µM
Cc1sc2ncnc(NCCN3CCOCC3)c2c1C	KB-V1 MDR tox 16µM
COc1ccc(C(=O)NC(=S)N2CC(C)OC(C)C2)cc1 (stereo not given)	none
O=S1(=O)OC(c2ccc(O)cc2)(c2ccc(O)cc2)c2ccccc21	none (no result: KB-V1 MDR tox, HT1080 IDH1KD tx, KB-3-1 tox, HT1080-NT tox)
Cc1ccc(-c2nnc(N3CCC(C(N)=O)CC3)s2)cc1	KB-3-1 tox inconclusive (no result: SW480 rerep, HT1080 IDH1KD tx, MCF10A rerep, HT1080-NT tox)
COc1cccc(CN(C)CC(=O)Nc2cc(S(=O)(=O)N3CCCC3)ccc2Cl)c1OC	KB-V1 MDR tox 21µM, KB-3-1 tox inconclusive, MCF10A rerep inconclusive
CC(/C=N/NC(=O)c1ccncc1)=C\c1ccccc1	HT1080 IDH1KD tx inconclusive
COc1cc(OC)c(NC2=CC(=O)C(=O)c3ccccc32)cc1Cl	SW480 rerep inconclusive, KB-V1 MDR tox 4.1µM, HT1080 IDH1KD tx 8.2µM, KB-3-1 tox 4.6µM, HT1080-NT tox 21µM
Cc1cc(=O)[nH]c(N/N=C/c2ccccn2)n1	SW480 rerep 4.1µM, KB-V1 MDR tox inconclusive, HT1080 IDH1KD tx inconclusive, KB-3-1 tox inconclusive, MCF10A rerep inconclusive, HT1080-NT tox inconclusive
COc1ccccc1CCN1COc2c(cc3c(C)c(C)c(=O)oc3c2C)C1	none (no result: SW480 rerep, HT1080 IDH1KD tx, MCF10A rerep, HT1080-NT tox)
O=C(NCCC1CCCCN1S(=O)(=O)c1ccc(F)cc1)C(=O)Nc1ccccc1F (stereo not given)	none
FC(F)(F)c1nnc(-c2ccccc2)nc1Sc1ccc(Cl)cc1	SW480 rerep inconclusive, KB-V1 MDR tox inconclusive, HT1080 IDH1KD tx inconclusive, KB-3-1 tox inconclusive, MCF10A rerep 5.8µM, HT1080-NT tox inconclusive
COCCNC(=O)C1(C)CCCN(C(=O)c2ccc(OC)cc2OC)C1 (stereo not given)	none (no result: SW480 rerep, MCF10A rerep)
CC1CC(C)CN(C(=O)c2cc3c(=O)n4ccccc4nc3s2)C1 (stereo not given)	MCF10A rerep 20.6µM
Cc1noc(-c2ccc(-c3noc(-c4ccccc4)n3)cc2)n1	none (no result: SW480 rerep, HT1080 IDH1KD tx, MCF10A rerep, HT1080-NT tox)
COCCNC(=O)c1ccc(N2CC3CC(C2)c2cccc(=O)n2C3)c(NC(=O)c2c(F)cccc2F)c1 (stereo not given)	none
NNC(=O)c1c(O)c2cccc3c2n(c1=O)CCC3	KB-V1 MDR tox inconclusive, MCF10A rerep 21µM
O=C(Nc1ccccc1)C1=C(c2ccccc2)S(=O)(=O)CCS1(=O)=O	SW480 rerep 1.3µM, HT1080 IDH1KD tx 3.26µM, KB-3-1 tox inconclusive, MCF10A rerep inconclusive, HT1080-NT tox 23.1µM
COc1ccc(NC(=O)C2CCCN(S(=O)(=O)c3cccc4nonc34)C2)cc1 (stereo not given)	SW480 rerep inconclusive, KB-V1 MDR tox inconclusive, HT1080 IDH1KD tx inconclusive, MCF10A rerep 14.6µM, HT1080-NT tox inconclusive
O=C(CN1CCN(Cc2ccc(F)cc2)CC1)Nc1nc2ccccc2s1	none
